Only some compounds are listed: those with a hit (about 7.2% of all), similar ones and a draw of the others.
RE007 growth inh = less growth of the S. pombe RE007 Vpr strain; S. pombe RE007 Vpr strain, BacTiter-Glo ATP luminescence, 24 h; 360,000 compounds, 0.21% hits; Potency, µM (highest dose often 92.2 µM), for the others: top-dose activity change, negative = less growth, hits mostly inhibitors; active means well fitted falling curve with a large enough effect; inconclusive means small, poorly fitted or top-dose-only effect; inactive means no such curve, though single readings can be large or run the other way; further: nearly all actives have a fitted effect of over 50% in size
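Fission yeast strain RE007, carrying one chromosomally integrated HIV-1 vpr copy, was seeded at OD 0.01 in PMG+AL medium with 23 nL pinned compound. After 24 h at 30 °C and 99% humidity, viability was read by BacTiter-Glo luminescence.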
Sm TGR block = blocks Schistosoma mansoni thioredoxin glutathione reductase; purified TGR, DTNB reduction, TNB absorbance 405 nm; Potency, µM (titrated, usually from 114 µM), for inactives: top-dose activity change, negative = inhibition, most hits filed as inhibitors; 360,000 compounds, 3% hits; further: nearly all actives have a fitted effect of over 60% in size
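TGR 20 nM + NADPH 100 uM (dispensed conc.), cpd preinc 15 min RT; start with NADPH (500 uM addition) then DTNB (15 mM addition). Kinetic TNB absorbance, 405 nm filter. Four-parameter Hill fit across titration.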
FMDV inh = blocks foot and mouth disease virus; FMDV antiviral cell-based qHTS; Potency, µM (doses to about 57.9 µM), for inactives: top-dose activity change, negative = inhibition, hits mostly inhibitors; 410,000 compounds, 1.2% hits; calls by dose curve; tested in HEK293T cells; further: read-out not given here; nearly all actives have a fitted effect of over 45% in size
HCV inh = blocks hepatitis C virus; 340,000 compounds, 3.4% hits; Huh7.5.1 HCVcc-Cre infection, luciferase reporter, 44 h; Potency, µM (top dose mostly 41.8 µM), for inactives: at the top dose activity change, negative = inhibition, actives largely listed as inhibitors
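1,000 cells/well; 4 h culture; + compound; + HCVcc-Cre (~0.5 moi); 44 h; luciferase substrate, RT 15 min; read 15 sec.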
Marburg entry inh = blocks Marburg virus binding to or entry into cells; Marburg virus pseudotyped entry inhibition, cell reporter; Potency, µM (doses to about 37.8 µM), inactives show at the highest dose activity change, negative = inhibition, actives largely listed as inhibitors; 300,000 compounds, 1.8% hits; calls by dose curve; tested in HEK293 cells
LASV entry inh = Lassa virus entry inhibition; Lassa virus pseudotype entry inhibition, cell reporter; Potency, µM (doses to about 37.9 µM), without a hit: at the highest dose activity change, negative = inhibition, most hits filed as inhibitors; 300,000 compounds, 1.2% hits; AID 540256; calls by dose curve; tested in HEK293 cells; further: nearly all actives have a fitted effect of over 50% in size
* marks the source's active call; other numbers are inactive results; ? = inconclusive; · = no result given; [ ] = remark or other dose. Unless noted, the call rests on the fitted dose curve; in most records, active means well fitted curve in the direction sought with a large enough effect; inconclusive means small, poorly fitted or top-dose-only effect, or another doubt; inactive means no such curve, though single readings can be large; an effect the other way counts as inactive or inconclusive. On the % scale 0 is the no-effect control and ±100 the full control effect; potency means the concentration at half of the fitted maximal effect.

SMILES	RE007 growth inh	Sm TGR block	FMDV inh	HCV inh	Marburg entry inh	LASV entry inh
c1ccc(Cn2c(CN3CCCC3)nc3ccccc32)cc1	-12%	6%	-19%	14%	-27%	20%
C/C=C/Cn1c(SCc2ccccc2)nc2c1c(=O)[nH]c(=O)n2C	-1%	1%	?	-12%	?	13µM*
CCCC(=O)NC(C)c1nc2ccccc2n1Cc1ccccc1 (stereo unspecified)	·	1%	-13%	·	?	7%[46.1 µM]
Oc1cccc(C=Nc2cccc3ccccc23)c1O	-17%	7.9µM*	6%	-10%	?	?
C#CCNC(=O)C1=C[C@@H](c2ccc(C(F)(F)F)cc2)C[C@@H](OCc2ccc(CO)cc2)O1	-11%	·	-15%	-3%	·	·
O=C1c2ccccc2S(=O)(=O)c2cc(N3CCN(C(=O)c4ccccc4)CC3)ccc21	2%	·	40µM*	?	·	·
COc1cccc(C2c3c(-c4ccccc4O)n[nH]c3C(=O)N2CCc2ccc(OC)c(OC)c2)c1 (stereo unspecified)	·	1%	-8%	·	7.1µM*	?
CC(CCC(=O)OC[C@H]1O[C@H](C#Cc2ccccc2)C=C[C@H]1Oc1ccc(C)cc1)=NOC[C@@H](O)COCc1ccco1	·	·	·	·	-10%[14.2 µM]	·
COC(=O)CN1C(=O)CSc2ccc(S(=O)(=O)Nc3ccc(F)c(Cl)c3)cc21	·	-2%	59%	·	·	-8%[46.1 µM]
C=CCn1c(C)cc(C(=O)CSc2nc3ccccc3c(=O)[nH]2)c1C	8%	-3%	?	7%	?	?
CSc1nc(Cc2ccc(Cl)cc2)nc2ccccc12	-6%	6%	-9%	-9%	-16%	-9%
CC(C)NC(=O)NC(=O)COc1ccc(Br)cc1Br	?	-6%	-24%	?	6.5µM*	7.3µM*
COc1cc(CN2CCOc3ccc(C(O)c4cccnc4)cc3C2)cc(OC)c1 (stereo unspecified)	·	·	-11%	·	·	·
Cc1cccc(NC(=S)N/N=C2\CC(C)(C)Oc3ccc(O)cc32)c1	-4%	-16%	?	?	4.5µM*	-9%[46.1 µM]
CC[n+]1c(/C=C/c2ccc(N(C)C)cc2)ccc2ccccc21	13µM*	?	6.3µM*	-20%[0.335 µM]	1.6µM*	9.2µM*
CCOC(=O)[C@]12Cc3c(cc(OC)c(OC)c3OC)[C@H]1N(C(C)C)C(=O)c1cc(OC)ccc12	-21%	·	14µM*	·	·	·
CCN(CC)c1nc(Nc2ccc([N+](=O)[O-])cc2)nc(N(CC)CC)n1	4%	-18%	-24%	11µM*	·	·
N#Cc1ccc(C(=O)Nc2ccc3ccccc3c2)cc1	8%	-2%	30%	-22%	?	4µM*
CCCCN1C(=O)Cc2c1nc(N)c1c(N)nc(N(CCC)CCC)c(C#N)c21	-9%	1%	13%	4µM*	15%	-1%
CCOc1ccc(NC(=O)c2cc3c(C)nn(-c4ccccc4)c3s2)cc1	·	5%	?	·	12%[46.1 µM]	-2%[46.1 µM]
O=C(Oc1cccc(Nc2ncnc3ccccc23)c1)c1ccccc1Cl	?	-2%	18µM*	?	?	-13%
Cc1ccccc1S(=O)(=O)Cc1ccc(C(=O)NC2CCCCCC2)o1	0%	-22%	-23%	-4%	-6%[46.1 µM]	?
COc1cc(C2NC(=O)NC(C)=C2C(=O)OC2CCCCC2)cc(Br)c1O (stereo unspecified)	-10%	-17%	-2%	21%	-5%	?
COc1ccc(Cl)cc1Nc1nc(-c2cccnc2)cs1	-13%	3%	-9%	13µM*	?	1%[46.1 µM]
CCCn1c(N)c(N(CCOC)C(=O)c2cc(-c3ccco3)nc3ccccc23)c(=O)[nH]c1=O	4%	18µM*	-23%	6%	·	·
SMILES	RE007 growth inh	Sm TGR block	FMDV inh	HCV inh	Marburg entry inh	LASV entry inh
COc1ccc(S(=O)(=O)N2CCN(S(=O)(=O)c3ccc(OC)cc3)CC2)cc1	·	-9%	·	·	·	·
COc1ccc2sc(-c3ccc(N(C)C)cc3)c(C#Cc3cncn3C)c2c1	-7%	·	0%	2.5µM*	·	·
Cc1ccc2[nH]c3c(NCc4ccccc4)ncnc3c2c1	1%	-1%	?	7.9µM*	·	·
Cc1ccc(-c2[nH]ncc2CNCCc2cnn(-c3ccccc3)c2)cc1C	?	0%	?	?	8.9µM*	-4%
CCN(CC)CC(=O)Nc1ccc(-c2nc3cc(NC(=O)CN(CC)CC)ccc3o2)cc1	-11%	-2%	14%	-24%	0.71µM*	11%
CC(C)OCCCNc1ncnc2c1[nH]c1ccccc12	1%	2%	18µM*	2.5µM*	?	?
CCc1ccc(S(=O)(=O)Nc2ccc(O)c3ccccc23)cc1	·	10µM*	-26%	-16%	·	·
CC1(C)CC(NC(=O)Nc2ccc([N+](=O)[O-])cc2)CC(C)(C)N1	-8%	-10%	-6%	-15%	0%[46.1 µM]	5%
COc1cc(NC(=O)CC2C(=O)OCCN2Cc2ccccc2)cc(OC)c1 (stereo unspecified)	·	-31%	?	·	2%[46.1 µM]	6%[46.1 µM]
CCOC(=O)c1sc(NC(=O)c2cc(-c3ccc(C)cc3)nc3ccccc23)c(C#N)c1C	13%	11%	?	12%	18%	5%
CC(=O)c1cccc(NC(=O)c2nc(-c3ccc(C)cc3)n3c2CCCCC3)c1	·	16%	?	·	·	-8%[46.1 µM]
COc1ccc([C@H]2c3cc(OC)c(OC)cc3C[C@@H](C)[C@@H]2C)cc1OC	·	·	-14%	·	·	·
CC(=O)OCC(=O)[C@@]1(O)CCC2C3CCC4=CC(=O)CC[C@]4(C)C3C(O)C[C@]21C (stereo partly specified)	·	·	-6%	·	·	·
O=C1C(Cl)=C(Cl)C(=O)C(Cl)=C1Cl	·	·	-28%	·	·	·
COc1cccc2c1OC[C@@H](CO)[C@H]2N(C)C(=O)Nc1ccccc1	3%	3%	2%	4%	4%	-16%
CCN1C(=O)NC(c2ccco2)C(C(C)=O)=C1C (stereo unspecified)	·	·	·	·	26%[14.2 µM]	·
CCOc1ccc(NC(=O)CC2C(=O)N(c3cccc(C)c3)C(=O)N2Cc2ccco2)cc1 (stereo unspecified)	·	?	3%	·	·	-22%[46.1 µM]
Cn1ncc2cc(NC(=S)NC(=O)c3ccccc3)ccc21	5%	18µM*	24%	?	-37%	?
COc1ccc(NC(=O)Cn2cnc3ccc(S(=O)(=O)N4CCC(C)CC4)cc3c2=O)c(OC)c1	·	-14%	11%	·	-26%[46.1 µM]	0%[46.1 µM]
O=C(NCc1ccco1)c1cc(S(=O)(=O)N2CCCC2)ccc1Cl	12%	-12%	2%	18%	·	·
CC(C)Cn1c(N)c(C(=O)COC(=O)c2ccccc2Cl)c(=O)n(C)c1=O	-13%	9%	?	?	·	·

Source: PubChem BioAssay
